From PubChem BioAssay (NCI)
This is part of a sample that, as a whole, favours compounds with a hit. Of some 83,000 tested, about 20% had one in any assay.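 Single-concentration screen, 48 h exposure, 96-well plates. Endpoint: percent growth. Below 10 = active.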 Activity calls are given as the source filed them.

Columns and labels:
Assay in all cases: NCI-60 one-dose screen, 48 h (100 = growth as untreated, 0 = no growth, -100 = all killed)
Details in all cases: 10 µM unless noted
DU-145 prostate = test system: DU-145 prostate
K-562 leukemia = test system: K-562 leukemia
MALME-3M melanoma = test system: MALME-3M melanoma
MDA-MB-231 breast = test system: MDA-MB-231 breast
RXF 393 renal = test system: RXF 393 renal
SF-268 CNS = test system: SF-268 CNS
SF-295 CNS = test system: SF-295 CNS
SF-539 CNS = test system: SF-539 CNS
UACC-257 melanoma = test system: UACC-257 melanoma
M14 melanoma = test system: M14 melanoma
HCT-15 colon = test system: HCT-15 colon
SNB-75 CNS = test system: SNB-75 CNS
SNB-19 CNS = test system: SNB-19 CNS
U251 CNS = test system: U251 CNS
PC-3 prostate = test system: PC-3 prostate
SK-MEL-5 melanoma = test system: SK-MEL-5 melanoma
UACC-62 melanoma = test system: UACC-62 melanoma
LOX IMVI melanoma = test system: LOX IMVI melanoma
SK-MEL-28 melanoma = test system: SK-MEL-28 melanoma
HT29 colon = test system: HT29 colon

Measured: growth

COc1ccc(NC(=O)Nc2ccc(OCCCCCC(=O)NO)cc2)cc1
inactive: DU-145 prostate 106% | K-562 leukemia 88.3% | MALME-3M melanoma 97.5% | MDA-MB-231 breast 105% | RXF 393 renal 98.3% | SF-268 CNS 101% | SF-295 CNS 109% | SF-539 CNS 103% | UACC-257 melanoma 73.4% | M14 melanoma 95.3% | HCT-15 colon 117% | SNB-75 CNS 93.2% | SNB-19 CNS 102% | U251 CNS 101% | PC-3 prostate 97.8% | SK-MEL-5 melanoma 104% | UACC-62 melanoma 89.4% | LOX IMVI melanoma 96.4% | SK-MEL-28 melanoma 103%

CN1CCN(Cc2ccc(NC(=O)c3cncc(C#Cc4cnc(N)c5ncccc45)c3)cc2C(F)(F)F)CC1
active: MALME-3M melanoma -73.5% | MDA-MB-231 breast -78.7% | RXF 393 renal -83.9% | SF-268 CNS -18.1% | SF-539 CNS -87% | M14 melanoma -87% | HCT-15 colon -30.2% | SNB-75 CNS -76.8% | U251 CNS -37.6% | SK-MEL-5 melanoma -91.9% | UACC-62 melanoma 6.71% | LOX IMVI melanoma -83.6% | SK-MEL-28 melanoma -86.8%
inactive: DU-145 prostate 18.1% | K-562 leukemia 13.9% | SF-295 CNS 31.2% | UACC-257 melanoma 17.1% | SNB-19 CNS 44.3% | PC-3 prostate 13.6%

O=C(NC(Cc1nnc2n(Cc3ccccc3)c(=O)c3c4c(sc3n12)CCCC4)c1ccccc1)c1ccccc1 (stereo unspecified)
inactive: DU-145 prostate 115% | K-562 leukemia 91% | MALME-3M melanoma 103% | MDA-MB-231 breast 94% | RXF 393 renal 79.4% | SF-268 CNS 89.5% | SF-295 CNS 108% | SF-539 CNS 111% | UACC-257 melanoma 101% | M14 melanoma 86.9% | HCT-15 colon 138% | SNB-75 CNS 81.3% | SNB-19 CNS 99.1% | U251 CNS 111% | PC-3 prostate 96.7% | SK-MEL-5 melanoma 96.1% | UACC-62 melanoma 85.9% | LOX IMVI melanoma 109% | SK-MEL-28 melanoma 110%

C/C=C(\C)C(=O)N[C@H]1C(O)C[C@]2(C)C3CC[C@@]4(C)C(CC[C@@H]4C(C)N(C)C)C3CCC2C1O (stereo partly specified)
inactive: DU-145 prostate 74.6% | MALME-3M melanoma 17.1% | MDA-MB-231 breast 65.2% | RXF 393 renal 81% | SF-268 CNS 13.6% | SF-295 CNS 105% | UACC-257 melanoma 14.6% | SNB-75 CNS 74.5% | SNB-19 CNS 104% | U251 CNS 52.3% | PC-3 prostate 45.5% | UACC-62 melanoma 62.3%
active: K-562 leukemia 0.455% | SF-539 CNS 7.02% | M14 melanoma -14.1% | HCT-15 colon -28.6% | SK-MEL-5 melanoma -41.3% | LOX IMVI melanoma -26.3% | SK-MEL-28 melanoma -7.39%

CCOC(=O)C(=CNc1cnc(Nc2ccc(N3CCOCC3)cc2)nc1Oc1ccc(OC)cc1)C(=O)OCC
inactive: DU-145 prostate 73% | K-562 leukemia 49.2% | MALME-3M melanoma 39% | MDA-MB-231 breast 59.7% | RXF 393 renal 89.2% | SF-268 CNS 69.7% | SF-295 CNS 75.9% | SF-539 CNS 24.7% | UACC-257 melanoma 87.4% | M14 melanoma 63.7% | HCT-15 colon 69.4% | SNB-19 CNS 41.7% | PC-3 prostate 67.7% | SK-MEL-5 melanoma 74% | UACC-62 melanoma 47.1% | LOX IMVI melanoma 39.3% | SK-MEL-28 melanoma 76.6%
active: SNB-75 CNS -14.3% | U251 CNS -19.4%

C[C@]1(O)CC(=O)[C@]2(O)C3=C(C=C[C@]2(O)C1)C(=O)c1c(O)cccc1C3=O
inactive: MDA-MB-231 breast 30.2% | SF-268 CNS 85.4% | SF-295 CNS 89.8% | SF-539 CNS 82.4% | UACC-257 melanoma 77.3% | SNB-75 CNS 20% | SNB-19 CNS 101% | U251 CNS 72.4% | PC-3 prostate 72.8% | UACC-62 melanoma 16.5%
active: DU-145 prostate -82.3% | K-562 leukemia 5.36% | MALME-3M melanoma -96.7% | RXF 393 renal -85.3% | M14 melanoma -24.8% | HCT-15 colon -45.5% | SK-MEL-5 melanoma -53.7% | LOX IMVI melanoma -51.5% | SK-MEL-28 melanoma -37.4%

C#CCn1cnc2cnc(Nc3cccc(NC(=O)C=C)c3)nc21
inactive: DU-145 prostate 93.5% [6.25 µM] | MALME-3M melanoma 76.7% [6.25 µM] | MDA-MB-231 breast 81.5% [6.25 µM] | RXF 393 renal 86.6% [6.25 µM] | SF-268 CNS 84.7% [6.25 µM] | SF-295 CNS 72.4% [6.25 µM] | SF-539 CNS 72.3% [6.25 µM] | UACC-257 melanoma 61.5% [6.25 µM] | M14 melanoma 62% [6.25 µM] | HCT-15 colon 91.7% [6.25 µM] | SNB-75 CNS 86.2% [6.25 µM] | SNB-19 CNS 88.3% [6.25 µM] | SK-MEL-5 melanoma 92.4% [6.25 µM] | UACC-62 melanoma 62.5% [6.25 µM] | LOX IMVI melanoma 82.7% [6.25 µM] | SK-MEL-28 melanoma 82.2% [6.25 µM]
active: K-562 leukemia 5.9% [6.25 µM] | PC-3 prostate 9.21% [6.25 µM]

NS(=O)(=O)c1ccc(NC(=O)/C(=C\c2ccc(Cl)cc2Cl)NC(=O)c2ccccc2)cc1
inactive: DU-145 prostate 109% | K-562 leukemia 88.2% | MALME-3M melanoma 93.2% | MDA-MB-231 breast 105% | RXF 393 renal 96% | SF-268 CNS 94.5% | SF-295 CNS 104% | SF-539 CNS 95.7% | UACC-257 melanoma 102% | M14 melanoma 102% | HCT-15 colon 110% | SNB-75 CNS 81.4% | SNB-19 CNS 95.6% | U251 CNS 97.1% | PC-3 prostate 89.4% | SK-MEL-5 melanoma 90.2% | UACC-62 melanoma 74.9% | LOX IMVI melanoma 96.2% | SK-MEL-28 melanoma 110%

COc1cc(C(=O)n2nc(N3CCOCC3)c3cc(-n4cccc4)ccc32)cc(OC)c1OC
active: RXF 393 renal -9.27%
inactive: DU-145 prostate 61.2% | K-562 leukemia 52.4% | MALME-3M melanoma 87.1% | MDA-MB-231 breast 54.9% | SF-268 CNS 76.8% | SF-295 CNS 71.8% | SF-539 CNS 79.9% | UACC-257 melanoma 103% | M14 melanoma 52.7% | HCT-15 colon 17.6% | SNB-75 CNS 49.8% | SNB-19 CNS 75.2% | PC-3 prostate 38% | SK-MEL-5 melanoma 64.3% | UACC-62 melanoma 73.1% | LOX IMVI melanoma 88.7% | SK-MEL-28 melanoma 72.7%

CCNc1nc(O)c(/C=C2\C=Nc3ncccc32)s1
inactive: K-562 leukemia 26.3% | MDA-MB-231 breast 10.7%
active: DU-145 prostate 9.93% | MALME-3M melanoma -6.17% | RXF 393 renal -39.3% | SF-268 CNS -5.81% | SF-295 CNS 4.95% | SF-539 CNS -64.2% | UACC-257 melanoma -15.9% | M14 melanoma 0.692% | HT29 colon 4.26% | SNB-75 CNS -71.8% | SNB-19 CNS 9.99% | U251 CNS -9.45% | PC-3 prostate 2.3% | SK-MEL-5 melanoma 9.15% | UACC-62 melanoma -16% | LOX IMVI melanoma 1.75% | SK-MEL-28 melanoma -17.2%

C=C1C(=O)O[C@H]2[C@H]1CC/C(COC(=O)/C=C\C(=O)NCc1ccc(Cn3c(=O)sn(CCCCC)c3=O)cc1)=C\CC[C@@]1(C)O[C@@H]21
inactive: DU-145 prostate 49.2% | K-562 leukemia 12.6% | MALME-3M melanoma 52.4% | MDA-MB-231 breast 71.4% | RXF 393 renal 74.9% | SF-268 CNS 92.5% | SF-295 CNS 101% | SF-539 CNS 78.7% | UACC-257 melanoma 75.8% | M14 melanoma 43.9% | HT29 colon 41.3% | SNB-75 CNS 110% | SNB-19 CNS 94.8% | U251 CNS 84.4% | PC-3 prostate 81.9% | SK-MEL-5 melanoma 106% | UACC-62 melanoma 70.1% | LOX IMVI melanoma 62.6% | SK-MEL-28 melanoma 91.1%

COc1cccc(/C=C/C(=O)c2cc3c(N)c(C(=O)Nc4cccc5ccccc45)sc3nc2C)c1
active: DU-145 prostate 7.62% | MDA-MB-231 breast -3.88% | RXF 393 renal -31.6% | SF-539 CNS -67.3% | M14 melanoma 2.46% | HT29 colon -11.2% | SNB-75 CNS -16.4% | SNB-19 CNS -18.8% | U251 CNS -11.4% | SK-MEL-5 melanoma -19.7% | UACC-62 melanoma -18.3% | LOX IMVI melanoma -66.8%
inactive: K-562 leukemia 10.4% | MALME-3M melanoma 33.5% | SF-268 CNS 15.3% | SF-295 CNS 15.5% | UACC-257 melanoma 61.7% | PC-3 prostate 27.7% | SK-MEL-28 melanoma 39.2%
